# From PubChem BioAssay
# Shown are actives, neighbours in structure and some others; about 4.2% of the full set was active somewhere.
# AHR act – AHR activators, primary screen, cell-based, luminescence, luciferase reporter, human | AHR-responsive luciferase reporter cells | activation, % at 5 µM | 320,000 tested, 2.5% active | AID 2796, 2010; in the data active = activation above about 47%;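 also: 0% = vehicle wells and 100% = reference agonist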
# Target sequence (P35869 whole entry, looked up): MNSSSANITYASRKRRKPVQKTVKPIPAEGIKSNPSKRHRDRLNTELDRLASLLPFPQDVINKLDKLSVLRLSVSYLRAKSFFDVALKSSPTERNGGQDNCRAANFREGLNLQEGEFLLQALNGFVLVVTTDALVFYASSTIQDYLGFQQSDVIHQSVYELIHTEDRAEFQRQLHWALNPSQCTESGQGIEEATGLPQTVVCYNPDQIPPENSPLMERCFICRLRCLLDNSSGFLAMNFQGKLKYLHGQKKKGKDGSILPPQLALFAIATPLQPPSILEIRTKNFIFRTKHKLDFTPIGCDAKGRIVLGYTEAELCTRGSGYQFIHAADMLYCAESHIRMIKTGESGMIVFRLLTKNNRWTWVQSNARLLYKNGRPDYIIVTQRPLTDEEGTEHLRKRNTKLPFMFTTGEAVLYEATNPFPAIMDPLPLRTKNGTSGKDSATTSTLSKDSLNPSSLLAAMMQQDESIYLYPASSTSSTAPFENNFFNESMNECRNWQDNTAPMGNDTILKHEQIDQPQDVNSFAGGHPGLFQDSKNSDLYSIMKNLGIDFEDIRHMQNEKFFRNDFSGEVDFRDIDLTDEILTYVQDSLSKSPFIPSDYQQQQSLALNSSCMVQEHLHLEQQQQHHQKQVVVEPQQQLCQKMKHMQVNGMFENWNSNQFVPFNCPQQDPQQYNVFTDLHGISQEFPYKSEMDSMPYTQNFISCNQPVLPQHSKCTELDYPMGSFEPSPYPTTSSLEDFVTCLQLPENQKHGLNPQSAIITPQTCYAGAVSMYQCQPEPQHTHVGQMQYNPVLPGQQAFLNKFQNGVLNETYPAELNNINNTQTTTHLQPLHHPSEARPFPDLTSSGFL
# Wnt bcat act – Wnt/beta-catenin pathway activators, primary screen, cell-based, plate reader, single point. Wnt/beta-catenin reporter cell assay, activator. activation, % at 9.35 µM. 300,000 tested, 1.2% active; in the data active = activation above about 30%, passing the limit was not always enough; inconclusive = no clear call, values can overlap the other calls;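 also: 0% = neutral control wells and 100% = positive control wells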
# MITF act – activators of MITF-driven TRPM1 promoter reporter, primary screen, cell-based, SK-MEL-5, luciferase, single point | 300,000 tested, 0.75% active | SK-MEL-5 TRPM1-promoter luciferase, 24 h; % of positive control, neutral wells = 0 | AID 588334, 2011 | activation, % at 12.5 µM;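 active = mean activation of at least 80% with every replicate also reaching 80%; inconclusive = mean reaches 80% but some replicate falls short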;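 also: 0% = neutral control wells and 100% = parthenolide positive control wells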
# esBAF inh – Bmi1 luciferase reporter increase in mESCs, primary screen, esBAF inhibitor project, mouse ES cells, Bmi1 luciferase knock-in, single point; 24 h; 100% = twice the neutral-well signal; 350,000 tested, 2% active; reporter increase, % at 12.5 µM; in the data active = activation above about 40%; inconclusive = no clear call, values can overlap the other calls;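 also: 0% = median of the plate's neutral control wells and 100% = double that signal; a rise in the Bmi1 reporter signal indicates esBAF inhibition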
# GAA850 FXN act – FXN promoter activators, primary screen, cell-based, luciferase luminescence, HEK293 lucGAA850; HEK293 lucGAA850 FXN promoter luciferase reporter, 24 h; percent of 10 µM SAHA response; 360,000 tested, 0.56% active; activation, % at 6 µM; AID 540364, 2011;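 active = activation above the average of all compounds screened plus 3 SD, cutoff fixed separately per campaign, cut at about 7.5% in these data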;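 also: 0% = DMSO wells and 100% = 10 µM SAHA wells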
# esBAF Ring1 qPCR – Ring1 mRNA increase in mouse ESCs, confirmation, esBAF inhibitor project, cell-based, mouse ESC, RT-qPCR, cherry-pick; fold change at 33 µM; 550 tested, under 10 active; AID 743176, 2013; shares compounds with esBAF inh; mouse ESC E14, Ring1 mRNA RT-qPCR fold change;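 active = Ring1 gene expression raised more than 2-fold over untreated cells in both replicates at either tested dose; inconclusive = only one replicate above 2-fold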;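 also: Ring1 transcript normalised to actin housekeeping signal by TaqMan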
# esBAF Fgf4 qPCR – Fgf4 mRNA decrease in mouse ESCs, confirmation, esBAF inhibitor project, cell-based, mouse ESC, RT-qPCR, cherry-pick | shares compounds with esBAF inh | mouse ESC E14, Fgf4 mRNA qPCR fold change; active compounds read low | Fgf4 expression fold change at 33 µM | 550 tested, 4% active | AID 743177, 2013;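 active = Fgf4 expression under 0.8 fold of control in both repeat measurements at one or both tested doses; inconclusive = under 0.8 fold in just a single repeat measurement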;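 also: Fgf4 transcript normalised to actin in duplex TaqMan qPCR; cells exposed to compound for 24 h before lysis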
# Bmi1 derepress – esBAF inhibition via Bmi1 de-repression, confirmation, cell-based, RT-qPCR, mouse ESC, single point, cherry-pick; shares compounds with esBAF inh; mouse ESE14 ES cells, Bmi1 mRNA qPCR fold; active compounds read high; AID 743180, 2013; 550 tested, under 10 active; fold change at 33 µM;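 active = Bmi1 expression fold change above 6 at either tested concentration, seen in replicate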;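 also: higher fold means more Bmi1 de-repression and stronger esBAF inhibition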
# A549 tox SP – A549 cell cytotoxicity, cytotoxicity control, plate reader, single point, cherry-pick; shares compounds with esBAF inh; cell viability change % (negative = cytotoxic), % at 25 µM, hits read low; 550 tested, under 10 active; AID 743188, 2013; call rule not given here
# HepG2 tox SP – HepG2 cell cytotoxicity, cytotoxicity control, plate reader, single point, cherry-pick. shares compounds with esBAF inh. active compounds read low. activity change, negative = inhibition, % at 25 µM. 550 tested, 4% active. AID 743189, 2013; in the data active = activity change below about -50%
# HEK293 tox SP – HEK293 cell cytotoxicity, cytotoxicity control, plate reader, single point, cherry-pick; AID 743190, 2013; activity change, negative = inhibition, % at 25 µM, hits read low; 550 tested, 3% active; shares compounds with esBAF inh; in the data active = activity change below about -38%, passing the limit was not always enough
# Numbers without * were called inactive; ? = inconclusive; . = no result shown.
SMILES,AHR act,Wnt bcat act,MITF act,esBAF inh,GAA850 FXN act,esBAF Ring1 qPCR,esBAF Fgf4 qPCR,Bmi1 derepress,A549 tox SP,HepG2 tox SP,HEK293 tox SP
CCCNC(=O)Nc1ccc2c(c1)C(=O)N(C)C[C@@H](OC)[C@@H](C)CN(Cc1ccc(-c3ccccn3)cc1)[C@@H](C)CO2,.,.,.,6.2,.,.,.,.,.,.,.
O=C(COC(=O)c1c[nH]c2ccccc12)NC1CCCC1,41.1,4.0,-4.4,16.4,3.1,.,.,.,.,.,.
Cc1ccnc(NC(=O)CCCc2ccccc2)c1,2.9,.,44.8,65.4*,4.3,1.08,0.983,1.53,1.2,-0.8,0.8
CCCN(C)C[C@H]1OCCCC[C@H](C)Oc2ccc(NS(=O)(=O)c3ccc(OC)cc3)cc2C(=O)N([C@@H](C)CO)C[C@H]1C,.,.,.,-3.0,.,.,.,.,.,.,.
COc1ccc(-c2cc(C(=O)Nc3ccc(NC(C)=O)cc3)[nH]n2)c(C)c1,.,-1.8,.,60.6*,1.9,1.16,1.02,1.52,-11.7,0.7,-10.6
CCS(=O)(=O)n1nc(-c2ccccc2)cc1N,7.9,2.1,.,-1.3,0.3,.,.,.,.,.,.
Cc1cc(C(=O)Cn2cnc3ccccc3c2=O)c(C)n1C1CC1,0.8,20.4,53.1,64.7*,1.8,1.25,0.921,1.3,-1.5,-22.0,1.2
COc1cc(CNc2ccc3[nH]c(=O)[nH]c3c2)ccc1OCc1ccccc1,5.5,26.5,.,25.3,2.6,.,.,.,.,.,.
C(=NOCc1ccccc1)c1cccnc1,.,28.4,51.9,58.4*,5.8,1.22,0.974,1.45,-8.3,-7.4,12.0
CC(=O)N(C)C[C@@H]1Oc2cc(C#Cc3ccncc3)ccc2S(=O)(=O)N([C@H](C)CO)C[C@@H]1C,.,.,.,1.1,.,.,.,.,.,.,.
NC(=O)c1ccccc1-c1nc(-c2ccccc2)no1,14.6,.,.,74.4*,5.7,0.986,1.06,1.64,-7.5,-15.3,-7.2
CNC(=O)c1ccc(-c2ccccc2)s1,-7.3,2.9,32.1,57.9*,2.4,1.01,?,1.11,-4.1,35.6,4.8
Cc1ccc(Cl)cc1-c1cc(C(=O)Nc2ccc(F)cc2)[nH]n1,.,-0.5,.,63.3*,3.0,1.1,0.969,1.69,2.4,-16.9,-8.7
O=C(Nc1ccccc1)N[C@@H]1CC[C@@H](CCNS(=O)(=O)c2cccc(F)c2)O[C@H]1CO,.,.,.,1.5,.,.,.,.,.,.,.
C[C@@H](NC(=O)C[C@@H]1CC[C@@H](NS(=O)(=O)c2cccc(F)c2)[C@H](CO)O1)c1ccccc1,.,.,.,-2.1,.,.,.,.,.,.,.
COc1cc(OC)c2c(-c3cccc(/C=C/c4ccc(F)cc4)c3)cc(=O)oc2c1,.,-0.7,95.6*,85.9*,2.5,1.14,0.917,2.68,3.2,29.3,11.7
COc1c(C(=O)NNC(=O)c2ccccc2)csc1Br,22.7,38.9*,59.2,55.6*,-0.4,1.18,0.897,1.67,4.7,-37.9,2.3
